Gal4-VP16 FLuc: counter-screen for ROR gamma inhibitors: Gal4-VP16 reporter. AID 2546. hit rate 3.5% among 310,000. Potency, µM (highest dose often 53.6 µM), for the others: at the highest dose activity, negative = inhibition, most hits filed as inhibitors. Drosophila S2 Gal4-VP16 UAS-luciferase, luminescence, 20 h;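 note: Gal4-VP16 expression switched on by copper sulfate through the metallothionein promoter; potency is the fitted concentration of half-maximal effect; nearly all actives have a fitted effect of over 50% in size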
IL1B secr inh: blocks inflammasome-driven IL-1 beta release; THP-1 LPS/ATP IL-1B secretion, AlphaLISA, 16 h; hits give low values; activity change, % at 57.5 µM; hit rate 4.7% among 360,000; AID 743279; in the data active = activity change below about -50%; inconclusive = mostly about -30% to -49%
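THP-1 cells pretreated 1 hr with compounds (up to 57.5 uM final), then stimulated with LPS (250 ng/mL final) plus ATP (1.25 mM final); secreted IL-1B measured by AlphaLISA after 16 hr, decreased signal indicating inhibition.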
TDP1 cell noCPT: qHTS for Inhibitors of human tyrosyl-DNA phosphodiesterase 1 (TDP1): qHTS in cells in absence of CPT; DT40 Tdp1-/- hTDP1 cells, no CPT, ATP luminescence, 48 h; Potency, µM (doses to about 46.2 µM), for inactives: at the highest dose activity change, negative = growth inhibition, actives largely listed as inhibitors; hit rate 15% among 420,000; AID 686978, 2013; note: potency is the fitted concentration of half-maximal effect; nearly all actives have a fitted effect of over 55% in size
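Luminescent ATP content (CellTiter-Glo) served as the growth readout. Knockout chicken DT40 cells expressing human TDP1 were exposed to compounds without camptothecin for a minimum 48 hr at 37 °C.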
LDHA block: inhibitors of human lactate dehydrogenase A; activity change, % (values are at about 110 or 230 µM); hit rate 0.15% among 480,000; purified LDHA, NADH/diaphorase-resazurin fluorescence; hits give low values; P00338; AID 1347041; in the data active = activity change below about -30%; inconclusive = mostly about -25% to -30%;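 note: plate controls were DMSO wells for no effect and wells without enzyme for full effect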
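Remaining NADH was detected by diaphorase (0.133 mg/mL) converting 37 µM resazurin to fluorescent resorufin, read at 0 and 20 minutes. The preceding 5-minute room-temperature reaction used 2 nM LDHA, 0.2 mM sodium pyruvate and 0.06 mM NADH at pH 7.4.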
TDP1 cell CPT: DT40-hTDP1 cell growth loss with CPT. chicken DT40 Tdp1-/-;hTDP1 cells + 20 nM CPT, ATP luminescence, 48 h. Potency, µM (doses to about 46.2 µM), without a hit: at the top dose activity change, negative = growth inhibition, hits mostly inhibitors. hit rate 12% among 420,000. AID 686979; note: potency is the fitted concentration of half-maximal effect; nearly all actives have a fitted effect of over 55% in size
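Chicken DT40 Tdp1-/- cells stably complemented with human TDP1 were seeded at 400 cells/well in medium containing 20 nM camptothecin, exposed to pin-transferred compounds, and grown at 37 °C for at least 48 hr. Viability was read as ATP luminescence.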
RORg inh: inhibitors of mouse ROR gamma transcriptional activity; P51450; Drosophila S2 Gal4-RORgamma UAS-luciferase reporter, 20 h; Potency, µM (top dose mostly 53.6 µM), for the others: at the top dose activity change, negative = inhibition, actives largely listed as inhibitors; hit rate 5.4% among 310,000; AID 2551; note: potency is the fitted concentration of half-maximal effect; nearly all actives have a fitted effect of over 60% in size
Target sequence (P51450 whole entry, looked up, the tested form may be a part): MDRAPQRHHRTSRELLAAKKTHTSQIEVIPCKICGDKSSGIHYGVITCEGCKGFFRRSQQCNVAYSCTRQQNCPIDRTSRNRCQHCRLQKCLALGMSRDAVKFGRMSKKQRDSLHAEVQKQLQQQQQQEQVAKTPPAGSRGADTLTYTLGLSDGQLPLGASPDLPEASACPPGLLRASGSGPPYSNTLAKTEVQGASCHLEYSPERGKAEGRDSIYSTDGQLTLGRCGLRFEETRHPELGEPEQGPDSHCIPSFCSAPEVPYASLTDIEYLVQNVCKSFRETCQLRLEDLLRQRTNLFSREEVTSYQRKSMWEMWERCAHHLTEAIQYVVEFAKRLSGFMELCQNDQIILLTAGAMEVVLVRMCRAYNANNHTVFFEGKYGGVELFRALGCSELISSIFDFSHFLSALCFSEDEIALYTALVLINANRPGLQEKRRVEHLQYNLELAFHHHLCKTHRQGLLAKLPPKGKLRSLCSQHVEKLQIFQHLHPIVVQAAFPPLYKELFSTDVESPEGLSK
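In this cell-based reporter format, copper sulfate (700 uM final) drives Gal4–ROR gamma fusion expression from a metallothionein promoter in Drosophila Schneider cells; compounds preincubated 1 hr, reporter read after 20 hr at ambient temperature.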
Active calls of the source: *; ? = inconclusive; nt = no result given; [ ] = dose if it differs, or a comment. Most compounds without a hit are left out; they make up all but 18% or so of the library. Unless noted, calls come from the whole dose curve; as a rule, active = well fitted curve in the direction sought with a large enough effect; inconclusive = small, poorly fitted or top-dose-only effect, or another doubt; inactive = no such curve, though single readings can be large; an effect the other way counts as inactive or inconclusive. Unless noted, % is set by controls: 0 for no effect and ±100 for the full control effect.

SMILES | Gal4-VP16 FLuc | IL1B secr inh | TDP1 cell noCPT | LDHA block | TDP1 cell CPT | RORg inh
CCOC(=O)C1=CCC(C(C)(C)C)N(S(=O)(=O)c2ccc(C)cc2)C1 (stereo unspecified) | nt | 59 | ? | -10 | ? | nt
COc1ccc2cc(C(=O)NCCC(=O)Nc3ccc4c(c3)OCCO4)[nH]c2c1 | nt | nt | nt | -10 | nt | nt
CCCC(=O)NC(=S)N1CCN(c2ccc([N+](=O)[O-])cc2)CC1 | ? | 11 | -22% | -9 | -15% | 3.2µM*
O=C(NCCc1ccc(F)cc1)c1coc(=O)c(Br)c1 | 6% | -91* | 0.92µM* | -2 | 0.13µM* | -24%
Cc1occc1C(=O)N/N=C/c1cnn(C)c1C | ? | 1 | -3% | 0 | 0% | 21%
OC(COc1ccccc1)CN1CCCC1 (stereo unspecified) | -13% | 0 | -2% | -4 | 13% | -12%
Cc1csc[n+]1CC(=O)c1ccc(I)cc1 | nt | nt | ? | nt | 16µM* | nt
COc1ccc(C(=O)Nc2nnc(-c3ccco3)o2)cc1OC | nt | nt | nt | -3 | nt | nt
Cc1ccc(NC(=O)C2(NC(=O)c3ccccn3)CCCCC2)cc1Br | -3% | -10 | ? | 6 | 21µM* | 6%
CCc1sc(Nc2cccc(Cl)c2)nc1-c1cc2cccc(OC)c2oc1=O | nt | nt | 16µM* | -1 | ? | nt
COCCCNc1oc(-c2ccc(S(=O)(=O)N3CCCCCC3)cc2)nc1C#N | nt | nt | nt | -2 | nt | nt
Cc1cccn2c(=O)c(C(=O)NC3CC(C)CC(C)(C)C3)c(O)nc12 (stereo unspecified) | nt | 11 | 7.3µM* | -1 | 7.3µM* | nt
COc1cc(CNC2CCCc3ccccc32)cc(OC)c1OC (stereo unspecified) | -18% | -13 | 21µM* | -22 | ? | 9%
O=C(CCC(=O)c1ccc(Cl)cc1)OCC(=O)c1ccc(-c2ccccc2)cc1 | nt | nt | nt | 4 | nt | nt
Cc1ccc2c(=O)cc(C(=O)NCC(c3cccs3)N3CCCC3)oc2c1 (stereo unspecified) | nt | nt | nt | 2 | nt | nt
CCc1ccc(C(=O)CCC(=O)OCc2ccc(C#N)cc2)cc1 | nt | nt | nt | -1 | nt | nt
CCOC(=O)[C@]12CCCC=C1N(Cc1ccc3c(c1)OCO3)C(=O)[C@H](CC(=O)NCC13CC4CC(CC(C4)C1)C3)C2 | nt | -9 | 23µM* | 3 | ? | nt
CCCc1cc(=O)n2nc(N3CCC(C(=O)N4CCN(c5cccc(OC)c5)CC4)CC3)sc2n1 | -6% | ? | 5.8µM* | 2 | 12µM* | 42%
CC[n+]1c(C)sc2c(C)cc(C)cc21 | 14% | 93 | ? | ? | 23µM* | 22%
COCCCn1c2nc3ccccc3nc2c2c(=O)n(Cc3cccs3)cnc21 | -2% | nt | nt | nt | nt | 2%
Cc1[nH][nH]c(=O)c1C(c1ccccc1OCc1ccccc1Cl)c1c(C)[nH][nH]c1=O | nt | nt | nt | 2 | nt | nt
CCN(CC)S(=O)(=O)c1ccc(N2CCCC2)c(NC(=O)Cc2ccccc2)c1 | 2% | 0 | 15µM* | 2 | ? | 40%
COc1ccc(-c2ccc(C(=O)NCc3ccncc3)c3occc23)c(C)c1 | nt | -29 | 1.8µM* | 2 | 2.1µM* | nt
COc1ccccc1NC(=O)CN1CCN(CC(=O)Nc2ccc3c(c2)OCCO3)CC1 | 12% | -29 | ? | -1 | ? | 25%
CCC(Sc1ccc(C(=O)O)cc1)C(=O)O (stereo unspecified) | 0% | 25 | 1% | 1 | -7% | -13%
SMILES | Gal4-VP16 FLuc | IL1B secr inh | TDP1 cell noCPT | LDHA block | TDP1 cell CPT | RORg inh
O=C(O)c1cccc(N2C(=S)N=C(Nc3ccccc3)C23CCCCC3)c1 | 16%[10 µM] | 0 | -1% | 0 | 4% | -1%
Cc1coc2c(C)c3oc(=O)c(CCC(=O)NCCC(=O)O)c(C)c3cc12 | -3% | -11 | -1% | -11 | 23% | 11%
CCCCn1c(=O)[nH]c(=O)c2c1nc(COC(=O)C1CCCC1)n2CC | nt | nt | nt | -1 | nt | nt
CCC(NC(=O)c1cc(COc2ccc(F)cc2Cl)on1)c1ccncc1 (stereo unspecified) | nt | ? | 23µM* | 2 | 23µM* | nt
Cn1cccc1/C=C(\C#N)c1ccc(F)cc1 | nt | nt | nt | 8 | nt | nt
CCc1cccc2c(-c3ccccc3)nc(SCC(=O)Nc3ccccc3OC)nc12 | nt | nt | 18µM* | 3 | ? | nt
O=C(Cc1ccccc1)Nc1nnc(-c2ccco2)o1 | 10µM* | -15 | -15% | 0 | 3% | 2.8µM*
Cc1oc(-c2ccccc2)nc1C(=O)Nc1ccc(S(=O)(=O)NC2CC2)cc1 | nt | nt | nt | 11 | nt | nt
CCc1cc(-c2[nH]ncc2-c2ccc(OC)cc2)c(O)cc1O | 2% | -83* | 18µM* | 7 | ? | -13%
CC1CN(CCCCOc2cccc(Oc3ccccc3)c2)CC(C)O1 (stereo unspecified) | -2% | -67* | ? | -10 | ? | -18%
O=C1CCCC2=C1C(c1ccc(Br)cc1)n1nnnc1N2 (stereo unspecified) | nt | nt | nt | 1 | nt | nt
COc1ccc2cc(C(=O)C3CCCN(C(=O)Cc4c(C)noc4C)C3)ccc2c1 (stereo unspecified) | -8% | 3 | 21µM* | 0 | 23µM* | 25%
COc1ccc(CNC(=O)C[C@H]2C(=O)N(Cc3ccc(OC)cc3)C[C@@H]2Cc2ccccc2)cc1 | -5% | 5 | 8.9µM* | 2 | 21µM* | ?
O=C(CN1CCN(CC(=O)Nc2ccccc2Cl)CC1)Nc1ccc2c(c1)OCCO2 | -6% | -8 | 23µM* | 1 | ? | 13%
CS(=O)(=O)Nc1cccc(NC(=O)c2ccc(-n3ccnc3)c3ccoc23)c1 | nt | -28 | 15µM* | 4 | 13µM* | nt
Cc1ccc2c(c1)c1c(n2CC(O)Cn2c(C)nc3ccccc32)C(=O)CCC1 (stereo unspecified) | -3% | -2 | 18µM* | 2 | 26µM* | -11%
CCOc1ccc2[nH]c(C(=O)N/N=C/c3ccccc3OC)cc2c1 | -4% | -8 | 7.3µM* | -3 | 5.8µM* | 0%
CC(C)C(=O)/C(C#N)=C\c1cccc([N+](=O)[O-])c1 | nt | nt | nt | -10 | nt | nt
CCc1cc2c(=O)n(Cc3ccco3)c(SCC(=O)N3CCCc4ccccc43)nc2s1 | -10% | -27 | ? | -10 | 26µM* | 8%
Cc1ccc(Cl)cc1NC(=O)CN(Cc1ccc(Cl)cc1)S(C)(=O)=O | nt | nt | nt | -2 | nt | nt
O=S(=O)(Nc1cccc2c1CCCC2)c1ccccc1 | nt | nt | nt | -1 | nt | nt
COc1ccc(CCn2c(=N)c(C(=O)NC3CCCC3)cc3c(=O)n4ccccc4nc32)cc1 | -14% | -83* | 3.3µM* | -1 | 4.1µM* | 0%
Cc1nn2c(=O)cc(COC(=O)c3ccc(NC(=O)c4cccs4)cc3)nc2s1 | nt | nt | 15µM* | -14 | 16µM* | nt
Cc1cc(Cl)ccc1OCCCC(=O)Nc1cccnc1 | ? | 3 | 23µM* | 0 | 15µM* | 19%

Screening results deposited in PubChem by National Center for Advancing Translational Sciences (NCATS).
